# Data reported in PubChem BioAssay AID504339 (National Center for Advancing Translational Sciences (NCATS), 2011).
# The whole screen tested about 390,000 compounds, of which about 17,000 (4.4%) were called active. Another 8% or so got no clear call; they are omitted. Only a selection was taken, and actives are over-represented in it overall. Values without a mark were called inactive. The call rests on the fitted dose curve; in most records, active means well fitted inhibition curve with a large enough effect; inconclusive means small, poorly fitted or top-dose-only effect; inactive means no such curve, though single readings can be large or run the other way.
# Target: Lysine-specific demethylase 4A (Homo sapiens) (UniProt O75164)
# Sequence (O75164 whole entry, looked up, the tested form may be a part): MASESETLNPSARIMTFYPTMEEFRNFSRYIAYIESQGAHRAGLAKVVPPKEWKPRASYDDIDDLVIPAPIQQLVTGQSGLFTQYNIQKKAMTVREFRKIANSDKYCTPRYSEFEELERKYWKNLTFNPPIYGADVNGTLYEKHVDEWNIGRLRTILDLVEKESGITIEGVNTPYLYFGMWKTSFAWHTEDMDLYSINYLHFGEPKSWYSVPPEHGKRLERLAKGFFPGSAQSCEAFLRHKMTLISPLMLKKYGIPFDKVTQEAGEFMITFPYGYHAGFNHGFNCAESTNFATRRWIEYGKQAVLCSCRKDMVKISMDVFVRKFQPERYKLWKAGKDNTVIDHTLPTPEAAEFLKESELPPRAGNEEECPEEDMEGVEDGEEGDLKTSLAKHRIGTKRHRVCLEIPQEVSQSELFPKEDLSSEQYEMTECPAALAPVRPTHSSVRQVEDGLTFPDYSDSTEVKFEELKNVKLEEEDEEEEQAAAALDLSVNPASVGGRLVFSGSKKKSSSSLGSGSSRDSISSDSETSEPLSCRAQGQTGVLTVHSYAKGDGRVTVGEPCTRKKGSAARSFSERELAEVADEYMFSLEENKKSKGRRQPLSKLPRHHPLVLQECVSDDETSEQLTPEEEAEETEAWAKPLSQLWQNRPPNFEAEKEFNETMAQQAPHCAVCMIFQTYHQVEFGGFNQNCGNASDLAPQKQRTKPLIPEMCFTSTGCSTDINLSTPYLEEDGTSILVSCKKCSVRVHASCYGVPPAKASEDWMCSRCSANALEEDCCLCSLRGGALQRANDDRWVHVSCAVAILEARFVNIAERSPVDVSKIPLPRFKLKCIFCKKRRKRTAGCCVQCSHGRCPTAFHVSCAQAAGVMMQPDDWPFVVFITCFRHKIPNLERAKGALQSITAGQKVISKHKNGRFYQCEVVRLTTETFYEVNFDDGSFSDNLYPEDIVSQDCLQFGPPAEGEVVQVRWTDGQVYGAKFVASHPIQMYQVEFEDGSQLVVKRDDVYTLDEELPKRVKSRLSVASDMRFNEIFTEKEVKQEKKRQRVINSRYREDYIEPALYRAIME
# Assay: qHTS Assay for Inhibitors of JMJD2A-Tudor Domain; further: nearly all actives have a fitted effect of over 50% in size
# Details: AlphaScreen JMJD2A-Tudor / H3K4me3 peptide binding; series mostly up to 114 µM; activity change, negative = inhibition: at the top concentration
# On the % scale 0 is the no-effect control and ±100 the full control effect; potency means the concentration at half of the fitted maximal effect.
SMILES,"activity change, negative = inhibition [%]",Potency
CCOC(=O)CNC(=O)c1cc2c(=O)n3cccc(C)c3nc2s1,6.48,
Cc1ccc(CNC(=O)CCc2c(C)nn(-c3ccc(N4CCCC4)nn3)c2C)cc1,-14.3,
COc1ccc(CCNCc2c(C(=O)O)c(C)n(Cc3cccc(C)c3)c2C)cc1OC,-10.7,
CCCCCCCCCOC1OC(CO)C(O)C(O)C1NC(C)=O (stereo not drawn),-7.22,
C#CCOCCOCCOCCNc1nc(N2CCN(C(=O)[C@H](CCC(=O)O)n3cc(C(N)CO)nn3)CC2)nc(N2CCN(C(=O)[C@H](Cc3ccc(O)cc3)n3cc(C(N)[C@H](C)CC)nn3)CC2)n1 (stereo partly drawn),,28.2 µM (active)
O=C(NC1CCCCC1)c1ccc2c(c1)N(Cc1ccc(Cl)cc1)C(=O)c1ccccc1S2=O (stereo not drawn),-18.2,
COc1cc(C#Cc2ccc3cc(CCCO)oc(=O)c3c2)cc(OC)c1,-33.8,
CCOc1cc(C2C(C(=O)OC)=C(C)NC3=C2C(=O)c2ccccc23)ccc1O (stereo not drawn),,50.1 µM (active)
CCCCN(CCCNC(=O)c1cc(Nc2ccccc2OC)nc2ccccc12)c1ccccc1,-16,
Cc1ccc(S(=O)(=O)N2CC(=O)Nc3ccccc32)cc1C,-9.3,
CN(C(=O)c1ccc2c(c1)N(Cc1cccc(Cl)c1)C(=O)c1ccccc1S2=O)C1CCCCC1 (stereo not drawn),-29.2,
COc1ccc(CCN2C(=O)CC(N3CCC(C(N)=O)CC3)C2=O)cc1OC (stereo not drawn),-2.49,
CNC(=S)Nc1ccc([N+](=O)[O-])cc1,-16.7,
CN(C)c1ccc(/C=C/C(=O)c2ccc(C(C)(C)C)cc2)cc1[N+](=O)[O-],,11.2 µM (active)
CCN(c1ccccc1)S(=O)(=O)c1ccc2[nH]c(=O)[nH]c2c1,,56.2 µM (active)
O=S(=O)(NC1CCCCC1)c1ccc(F)c2ccccc12,3.31,
Cc1nnc(N2CCC(C(=O)Nc3ccc(F)cc3)CC2)c2nn(-c3ccc(Cl)cc3)c(C)c12,5.17,
COc1ccc(N2CCC(N3CCN(C)C(CCO)C3)CC2)cc1 (stereo not drawn),-3.23,
CCOC(=O)c1c(S(=O)(=O)N2CCCC(C(=O)NCc3cccc(C)c3)C2)c(C)n(C)c1C (stereo not drawn),-17.7,
Cc1ccc2c(c1)C1CN(C)CCC1N2C(=S)Nc1ccc(OC(F)F)cc1 (stereo not drawn),-26.8,
CCOC(=O)CC1C(=O)NCCN1c1nc2c(C)cccn2c(=O)c1/C=C1\SC(=S)N(C(C)CC)C1=O (stereo not drawn),-31.1,
Cc1ccccc1CNC(=O)CCCn1nc(C)c2sc3ccccc3c2c1=O,-6.62,
Cc1ccc(OCCOCCOc2ccc(Br)cc2/C=N\NC(=O)c2ccncc2)cc1,-16.9,
c1ccc(C2CNCc3c2ccc2ccccc32)cc1 (stereo not drawn),-26.7,
COc1ccccc1CNC(=O)CCn1c(=O)c2ccccc2n(CC(=O)Nc2cccc(Cl)c2)c1=O,-7.17,
N#Cc1nc(-c2ccc(OCc3ccccc3)cc2)oc1NCCCN1CCOCC1,,35.5 µM (active)
COc1cccc(CNC(=O)CN2C(=O)CCc3cc(S(=O)(=O)N4CCOCC4)ccc32)c1,-9.6,
COc1cc(/C=N\NC(=O)C2C(=O)NCC2c2ccccc2)cc(OC)c1O (stereo not drawn),-6.9,
